High-throughput results (PubChem)
KB-V1 MDR tox: qHTS assay for MDR1-selective chemotherapeutics: Primary screen using the drug-selected MDR subline cells KB-V1. KB-V1 MDR cells viability, CellTiter-Glo, 72 h. Potency, µM (series often up to 46.1 µM), actives largely listed as cytotoxic. 3.4% of 400,000 active; note: % is set by controls: 0 for no effect and ±100 for the full control effect; nearly all actives have a fitted effect of over 60% in size
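Following 72 h at 37 degrees C with compound, KB-V1 cell viability was read by CellTiter-Glo luminescence, medium being phenol-red-free DMEM plus 10% FBS; concentration-response parameters came from normalized, curve-fitted qHTS data.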
SW480 rereplic: A quantitative high throughput screen for small molecules that induce DNA re-replication in SW480 colon adenocarcinoma cells | 1.8% of 340,000 active | Potency, µM (highest dose often 46.1 µM), inactives show top-dose re-replication activation, usual class: activators | SW480 DNA re-replication, Hoechst DNA content imaging, 48 h; note: % of control where 0% means no effect; nearly all actives have a fitted effect of over 55% in size
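Image-based read-out: total Hoechst fluorescence of nuclei (405 nm excitation, 500-530 nm emission), with hits raising the fraction of high-intensity nuclei. SW480 colon cells incubated 48 hr with compounds at 37 C.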
KB-3-1 tox: qHTS assay for MDR1-selective chemotherapeutics: Primary screen using the parental adenocarcinoma cell KB-3-1. Potency, µM (series often up to 46.1 µM), most hits filed as cytotoxic. KB-3-1 viability, CellTiter-Glo ATP luminescence, 72 h. 1.4% of 400,000 active; note: % is set by controls: 0 for no effect and ±100 for the full control effect; nearly all actives have a fitted effect of over 60% in size
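Here the drug-naive KB-3-1 line serves as comparator for MDR sub-line selectivity; cells received compound titrations, 72 h at 37 °C, then CellTiter-Glo readout.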
RORg inh: qHTS for inhibitors of ROR gamma transcriptional activity. Potency, µM (series often up to 53.6 µM), inactives show at the highest dose activity change, negative = inhibition, usual class: inhibitors. 5.4% of 310,000 active. Drosophila S2 Gal4-RORgamma UAS-luciferase reporter, 20 h. AID 2551, 2010. Nuclear receptor ROR-gamma (Mus musculus), P51450; note: % is set by controls: 0 for no effect and ±100 for the full control effect; nearly all actives have a fitted effect of over 60% in size
Target sequence (P51450 whole entry, looked up, the tested form may be a part): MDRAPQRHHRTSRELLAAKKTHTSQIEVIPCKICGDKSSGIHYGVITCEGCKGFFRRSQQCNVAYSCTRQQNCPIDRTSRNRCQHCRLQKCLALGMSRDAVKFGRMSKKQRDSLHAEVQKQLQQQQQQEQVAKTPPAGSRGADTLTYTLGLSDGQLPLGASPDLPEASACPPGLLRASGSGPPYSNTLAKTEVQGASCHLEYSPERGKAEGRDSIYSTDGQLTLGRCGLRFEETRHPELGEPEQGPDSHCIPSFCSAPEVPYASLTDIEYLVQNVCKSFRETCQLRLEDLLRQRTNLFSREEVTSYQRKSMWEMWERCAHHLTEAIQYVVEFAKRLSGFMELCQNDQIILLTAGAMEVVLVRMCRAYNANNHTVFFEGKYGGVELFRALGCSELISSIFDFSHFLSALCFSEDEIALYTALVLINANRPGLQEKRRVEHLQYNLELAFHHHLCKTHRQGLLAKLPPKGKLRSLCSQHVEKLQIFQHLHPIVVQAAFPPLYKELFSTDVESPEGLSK
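Compounds are pin-transferred onto Drosophila Schneider cells expressing a copper-inducible Gal4–ROR gamma transactivation domain fusion. After 1 hr, copper sulfate is added to 700 uM final; luciferase is read 20 hr later.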
MCF10A rereplic: A quantitative high throughput screen for small molecules that induce DNA re-replication in MCF 10a normal breast cells | Potency, µM (doses to about 46.1 µM), for inactives: top-dose activity, positive = re-replication, actives largely listed as activators | MCF 10A DNA re-replication, Hoechst nuclear intensity, 48 h | 2.9% of 350,000 active; note: % of control where 0% means no effect; nearly all actives have a fitted effect of over 50% in size
Gal4-VP16 FLuc: VP16 counterscreen qHTS for inhibitors of ROR gamma transcriptional activity. Drosophila S2 Gal4-VP16 UAS-luciferase, luminescence, 20 h. Potency, µM (highest dose often 53.6 µM), without a hit: top-dose activity, negative = inhibition, most hits filed as inhibitors. 3.5% of 310,000 active. AID 2546, 2010;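 note: Gal4-VP16 expression switched on by copper sulfate through the metallothionein promoter; % is set by controls: 0 for no effect and ±100 for the full control effect; nearly all actives have a fitted effect of over 50% in size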
Starred values were filed as active, the others as inactive; i = inactive; u = inconclusive; x = no result shown; ! = a repeat was not active; [ ] = another dose, or the depositor's remark. Compounds with a hit are over-represented: about 10% of the library has one in this group of screens. Calls come from the whole dose curve; as a rule, active = well fitted curve in the direction sought with a large enough effect; inconclusive = small, poorly fitted or top-dose-only effect, or another doubt; inactive = no such curve, though single readings can be large; an effect the other way counts as inactive or inconclusive. Potency is the fitted concentration of half-maximal effect.

SMILES	KB-V1 MDR tox	SW480 rereplic	KB-3-1 tox	RORg inh	MCF10A rereplic	Gal4-VP16 FLuc
Cc1ccc2c(c1)c1c(c(=O)n(-c3cccc(Cl)c3)c(=O)n1CC(=O)Nc1c(C)cccc1C)n2C	i	x	i	x	x	x
NNC(=O)c1[nH]c2ccc(Cl)cc2c1-c1ccccc1	u	u	u	u	9.2µM*	-10%
NC(COCc1ccccc1)c1csc(Nc2ccc(C(=O)NCCO)cc2)n1 (stereo unspecified)	i	x	i	x	x	x
COc1ccc(NC(=O)c2cnn(-c3ccc(C)c(C)c3)c2C2CCNCC2)cc1OC	i	x	i	x	x	x
Cc1ccc(C(=O)N/N=C\C=C\c2ccccc2[N+](=O)[O-])cn1	u	1%	i	21%	2%	u
Nc1o[nH]c(=O)c1C1CCCCC1	i	-3%	i	x	-1%	x
CCn1cc(C(=O)O)c(=O)c2cnc(N3CCN(C(=S)NC(=O)c4ccc(F)c(F)c4)CC3)nc21	i	-34%	i	2.5µM*	-31%	u
COc1cccc(C(=O)NCCS(=O)(=O)NCCCc2ccccc2)c1	16µM*	-3%	i	x	-5%	x
CCC1S/C(=N/N=C/c2ccco2)N(Cc2ccc(F)cc2)C1=O (stereo unspecified)	u	1%	i	26%	9%	0%
CCN(CC)c1ccc2cc(S(=O)(=O)c3ccc(Cl)cc3)c(=O)oc2c1	i	18µM*	i	38%	u	3%
Cc1nn(Cc2ccc(F)cc2)c2sc(C(=O)Nc3ccccc3N3CCOCC3)cc12	i	1%	i	-3%	12%	-12%
COc1cc(/C=C/c2ccc3cccc(O)c3n2)ccc1O	i	24%	u	3.2µM*	12µM*	3.2µM*
NC(CCC(=O)NC(CCSC(CC(=O)O)C(=O)O)C(=O)NCC(=O)O)C(=O)O (stereo unspecified)	x	x	x	-19%	x	7%
Cc1ccccc1NC(=O)Cn1nc(-c2ccc(F)cc2)c2cnc3ccccc3c21	i	x	i	x	x	x
Cc1cc(-c2ccccc2)nc(N/N=C/c2ccc(N(C)C)cc2)n1	u	3%	i	x	u	x
CCc1nc2ccc(C(=O)NCCOc3ccc(OC)cc3)cn2c1N(CC)Cc1ccc(OC)c(OC)c1	i	x	i	x	x	x
C/C(=N\NC(=O)Cc1ccccc1)c1cccs1	i	15%	i	-2%	18µM*	-1%
CCn1c(SCC(=O)Nc2cc(C)on2)nc2c1c(=O)n(C)c(=O)n2C	i	-9%	i	0%	-1%	2%
CC1(C)C(=O)N(CC(=O)Nc2cccc(F)c2)c2ccc(S(=O)(=O)N3CCCCC3)cc21	i	x	i	x	x	x
O=C(Cc1ccccc1)N[C@@H](Cc1ccccc1)c1nc2ccccc2[nH]1	i	16%	i	17%	30%	4%
O=C(Nc1ccc2c(c1)OCCO2)C(c1ccncc1)n1c(=O)c(-c2cc3ccccc3[nH]2)nc2ccccc21 (stereo unspecified)	i	x	i	x	x	x
N#Cc1nc(-c2ccc(OCc3ccccc3)cc2)oc1NCCCn1ccnc1	23µM*	-27%	u	16%	-2%	-11%
COc1ccc(Br)cc1/C=N/NC(=O)c1ccco1	i	10%	i	-44%	-2%	-2%
CCOc1ccc(NC(=O)CC2C(=O)N(c3ccccc3)C(=O)N2CCc2cccs2)cc1 (stereo unspecified)	5.8µM*!	u	i	42%	-1%	-4%
c1cc2c(cc1C1CCCCC1)c1c3n2CCCNC3CCC1 (stereo unspecified)	u	18%[9.22 µM]	18µM*	u	u	-99%
SMILES	KB-V1 MDR tox	SW480 rereplic	KB-3-1 tox	RORg inh	MCF10A rereplic	Gal4-VP16 FLuc
COc1ccc(OC)c2c(/C=C/c3c(C)[nH]c4ccccc34)ccnc12	21µM*	x	u	x	x	x
CCCOc1ccc([N+](=O)[O-])cc1C1NC(=S)NC(c2ccccc2)=C1C(=O)OCC (stereo unspecified)	i	u	u	6.3µM*	13%	20µM*
CCOC(=O)N1CCN(C(=O)/C(=C/c2ccc(F)cc2)NC(=O)c2ccccc2)CC1	x	0%	x	x	17%	x
Cc1ccc(/C=N/Nc2nc(C)cc(C)n2)cc1	i	-147%	u	10µM*	24%	1%
COc1ccc2[nH]c3c(c2c1)CCN1C(=O)C(CC(=O)NCc2ccco2)C[C@H](C(=O)N2CCCCC2)[C@@]31C (stereo partly specified)	u	18µM*	i	x	4%	x
C/C(=N\NC(=S)Nc1c(C)cccc1C)c1cc2ccccc2o1	i	12%	i	1µM*	u	7.1µM*
COc1cccc(C(=O)NC(=S)Nc2nnn(C)n2)c1	u	-3%	i	8.9µM*	-10%	11µM*
Cc1sc2ncnc(NCC3COc4ccccc4O3)c2c1C (stereo unspecified)	i	u	i	u	u	1µM*
C=CCNc1ncnc2c1ncn2[C@H]1CN(Cc2ccccc2)C[C@@H](COC(C)=O)O1	i	x	i	x	x	x
COc1ccccc1-c1c(-c2ccc(OCC(=O)NN)cc2O)n[nH]c1C(F)(F)F	i	13%	i	-25%	u	11µM*
CCc1sc(C(=O)Nc2ncccc2C)cc1C	i	1%	i	-5%	0%	-15%
CC(C)(C)C1CCc2[nH]c3ccccc3c(=O)c2C1 (stereo unspecified)	u	-3%	i	u	5%	-29%
CCn1c(Cn2nnc(-c3ccccc3)n2)nnc1SCC(=O)Nc1cccc(C(C)=O)c1	i	u	i	1%	21µM*	-1%
COc1ccc(-n2nc(C(=O)NCC(=O)NCc3ccco3)c3ccccc3c2=O)cc1Cl	5.8µM*	0%	i	20%	u	-12%
O=S(=O)(NCc1ccco1)c1ccc2c(c1)Cc1ccccc1-2	i	u	i	u	u	8.9µM*
Cc1c(C(=O)N2CCCC(C)(C(=O)NS(=O)(=O)C3CC3)C2)oc2ccccc12 (stereo unspecified)	i	x	i	x	x	x
CCCC1S/C(=N/N=C/c2ccco2)NC1=O (stereo unspecified)	i	-14%	i	1.6µM*	5%	3.2µM*
CCCN(CC(=O)Nc1ccccc1C)C(=O)CCl	u	20%	16µM*	u	u	-4%
